Results from PubChem BioAssay AID1851 (National Center for Advancing Translational Sciences (NCATS), 2009).
“And” between values parts separate entries of the source, which are not always exact repeats. Equal entries are not always repeated. About 5,700 (36%) of roughly 16,000 compounds were called active. Inconclusive results (about 24%) are left out. Calls follow the shape of the dose curve; as a rule, active = well fitted curve in the direction sought with a large enough effect; inconclusive = small, poorly fitted or top-dose-only effect, or effect the other way; inactive = no such curve, though single readings can be large or run the other way. Some of the results follow.

These compounds were tested against Cytochrome P450 1A2 (Homo sapiens) (UniProt P05177) (assay: Cytochrome panel assay with activity outcomes). Settings: recombinant CYP, pro-luciferin dealkylation, luminescence, p450-cyp1a2; series mostly up to 57.1 µM.
% is scaled to controls: 0 for no effect and ±100 for the full control effect.

Cytochrome P450 1A2 (Homo sapiens), sequence (P05177 whole entry, looked up): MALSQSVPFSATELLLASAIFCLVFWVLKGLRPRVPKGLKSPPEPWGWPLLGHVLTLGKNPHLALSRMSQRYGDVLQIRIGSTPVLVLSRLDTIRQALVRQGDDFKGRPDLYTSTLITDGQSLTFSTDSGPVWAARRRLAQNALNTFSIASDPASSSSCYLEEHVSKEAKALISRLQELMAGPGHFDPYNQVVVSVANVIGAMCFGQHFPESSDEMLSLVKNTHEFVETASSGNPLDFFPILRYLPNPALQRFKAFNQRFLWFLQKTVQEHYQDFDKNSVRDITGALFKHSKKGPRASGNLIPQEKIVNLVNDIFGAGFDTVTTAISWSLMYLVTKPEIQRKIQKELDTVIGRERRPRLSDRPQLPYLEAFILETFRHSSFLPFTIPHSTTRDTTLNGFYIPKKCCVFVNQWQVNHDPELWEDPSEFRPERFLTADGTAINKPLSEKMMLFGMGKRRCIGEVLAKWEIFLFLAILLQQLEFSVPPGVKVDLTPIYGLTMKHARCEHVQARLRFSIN

AC50, inactive:
COc1ccc(NC(=O)c2ccc(-c3ccc(-c4noc(C)n4)cc3C)cc2)cc1N1CCN(C)CC1, COc1ccc(C(=O)Nc2cccc(/C(C)=N/NC(=O)c3ccc([N+](=O)[O-])cc3)c2)cc1OC, COC(=O)CC1C(=O)NCCN1C(=O)Nc1ccc(Cl)cc1 (centres undefined), O=S(=O)(c1ccccc1)N1CCC2(CCN(C(c3ccccc3)c3ccccc3)CC2)CC1, CC(C)(C)c1cc(C(=O)O)c(CN2CCCCC2)o1, O=C(Cn1cccc1)NC1CCCCCC1, CC(=O)Nc1ccc(S(=O)(=O)N2CCC(N(C)CCC(C)C)CC2)cc1, NC(=S)NCCC[C@@H](N)C(=O)O, COc1cc(C(=O)Nc2ccc(-c3nnc(-c4ccco4)o3)cc2)cc(OC)c1OC, CC1(C)CC(=O)c2cn3ncnc3nc2C1, Cc1ccc(-n2c3c(c(=O)[nH]c2=O)C(C(F)(F)F)(C(F)(F)F)NC(=O)N3)cc1, Cc1cc(C)c(NC(=O)C2CCCN2C)c(C)c1 (centres undefined), Cn1cccc1C(=O)N1CCC2(CCN(C(=O)Nc3ccccc3)CC2)CC1, COc1[nH]c2ccc(F)cc2c1C(=O)OCC1CCN(CCNS(C)(=O)=O)CC1, COC(=O)c1nn(-c2ccccc2)c(-c2ccccc2)c1C(=O)c1ccccc1, COc1cccc(C2=NOC(C(=O)NCc3ccccn3)C2)c1 (centres undefined), Cc1ccc2c(c1)N(CC(=O)NC1CCC(C)CC1)C(=O)CO2 (centres undefined), N=C(N)c1ccc(N)cc1, COc1ccc(NC(=O)CSc2nnc(C3CC3)n2-c2ccccc2)cc1, COc1ccc(NC2=NC(=S)N(c3ccc(C)cc3)C23CCCCC3)cc1, CN1CCC(=C2c3ccccc3CC(=O)c3sccc32)CC1, COc1ccc(N2CCN(C(=S)Nc3cc(C)ccc3C)CC2)cc1, COc1ccc(C2C(C(=O)c3ccco3)=C(O)C(=O)N2Cc2cccnc2)cc1OC (centres undefined), O=C(CCN1CCN(c2ccccc2F)CC1)Nc1ccccc1F, O=C(c1csnn1)N1CCC2(CCN(Cc3ccccc3)CC2)CC1, CC(=O)c1cn(CCCCCCCCCCn2cc(C(C)=O)c(=O)[nH]c2=O)c(=O)[nH]c1=O, COc1ccc(C(=O)NC2(C(F)(F)F)C(=O)Nc3c2c(=O)[nH]c(=O)n3CCc2ccc(OC)c(OC)c2)cc1 (centres undefined), COc1ccc(C(=O)CN2C(=O)NC(C)(c3ccccc3)C2=O)cc1OC (centres undefined), NC(=O)c1ccc(N2CCCCC2)c(N2C(=O)C3CC=CCC3C2=O)c1 (centres undefined), CC(=O)N1CCC2(CCN(Cc3ccccc3)CC2)CC1, CCCC1S/C(=N/N=C/c2ccc(OC)cc2)N(Cc2ccc(OC)cc2)C1=O (centres undefined), COc1ccc(-n2c(SC)nc(O)c(Cc3ccccc3)c2=O)cc1, Nc1ncnc2c1ncn2[C@@H]1CCCO1, COc1ccccc1CN1CC[C@@]2(CCCN(S(C)(=O)=O)C2)C1, N#Cc1ccc(CN2CCC3(CC2)CCN(C(=O)c2cc(C(F)(F)F)cc(C(F)(F)F)c2)CC3)cc1, CCCCn1nc2cc(C(=O)NCCCCc3ccccc3)ccc2c1OCC

AC50, active:
CC(C)c1ccc(CNc2cc(N3CCCC3)ccc2[N+](=O)[O-])cc1 3.16 µM, N[C@@H](C(=O)O)c1cc(O)ccc1Cl 15.8 µM, Cc1oc(=O)c(NC(=O)c2ccccc2)cc1C(=O)c1ccccc1 12.6 µM, O=[n+]1c2c(n([O-])c3cc(F)c(F)cc31)CCCC2 14.1 µM, CCOc1ccc(-c2nnc3ccc(SC)nn23)cc1 1 µM, CN(Cc1ccco1)c1ncnc2ccc(-c3ccoc3)cc12 2.51 µM, COc1ccc(CNc2ncncc2-c2ccccc2CN(C)C)c(OC)c1 15.8 µM, O=C1/C(=C\c2ccccn2)SC(=S)N1Nc1ncc(C(F)(F)F)cc1Cl 8.91 µM, C/C(=N\NC(=O)c1ccc(Br)cc1)c1ccccc1 1.41 µM, Cc1cc2nnc(SCC(=O)OC(C)C)n2c2ccccc12 14.1 µM, Cc1ccccc1-c1nccc(NCc2cccs2)n1 0.501 µM, Cc1nc(S(=O)(=O)N(C)c2ccccc2)c(C#N)c(C)c1Cl 15.8 µM, CC(C)(Oc1ccc(Cl)cc1)C(=O)Nc1cccnc1 2 µM, O=C(N/N=C/c1cccc(Oc2ccccc2)c1)c1cccc(Br)c1 0.891 µM, Cc1ccc(CC(=O)N2CCN(c3cccc(C(F)(F)F)c3)CC2)cc1 31.6 µM, CC(C)(C)c1ccc(C(=O)NCCC(=O)NCc2ccco2)cc1 1.58 µM, O=C(c1ccco1)N1CCC[C@@]2(CCN(c3ccncc3)C2)C1 12.6 µM, CCOC(=O)c1ccc(NC(=O)C2CCCO2)cc1 (centres undefined) 2.51 µM, Nc1nc(-c2ccccc2)c(-c2ccccc2)s1 2.82 µM, Cc1ccc(C)c(NC(=O)NCc2ccc(Cl)cc2)c1 0.794 µM, COc1ccc(-n2c(=O)c(-c3ccccc3)nc3cnc(N4CCNCC4)nc32)cc1 15.8 µM, Cc1ccc(-c2csc(C(C#N)=C3CCCC3)n2)cc1 3.55 µM, Cc1c(OC(=O)c2ccc([N+](=O)[O-])cc2)c2c(c[n+]1C)COC(C)(C)OC2 17.8 µM, O=C(Nc1ccc(Cl)cc1Cl)c1cccc(N2C(=O)C=CC2=O)c1 12.6 µM, Cc1ccc(-n2c(O)cnc2Nc2nc(C)cc(C)n2)cc1 5.01 µM, O=[N+]([O-])c1ccc2nc(-c3ccc(Cl)cc3)n(OCc3ccccc3)c2c1 2.51 µM, Cc1ccc(/C=C2\Sc3ccccc3C2=O)s1 1.78 µM, Cc1cccc(OCCSCc2nc3ccccc3[nH]2)c1 2.24 µM, Cc1cc(NC(=O)c2cccc(F)c2)no1 17.8 µM, O=C(Nc1ccc(Cl)c(C(F)(F)F)c1)C1CCCN(S(=O)(=O)c2cnc[nH]2)C1 (centres undefined) 15.8 µM, COCCNc1ccnc(-c2ccccc2CN(C)C)n1 5.01 µM, Cn1c(=O)c(-c2ccc(F)cc2)nc2cnc(Oc3ccccc3)nc21 0.316 µM, CCOC(=O)Cc1csc(NC(=O)c2ccc(Cl)nc2)n1 10 µM, COc1ccc(-c2nnc3n2N=C(C)CS3)cc1 1.41 µM, COc1ccccc1CCn1c(=O)c(-c2ccc(F)c(F)c2)nc2cncnc21 2 µM, CCCn1nnc(NC(=O)c2ccc(-c3cccc(Cl)c3)o2)n1 1.58 µM, Nc1cc(Cl)ccc1Oc1ccc(Cl)cc1 0.398 µM, COc1ccccc1CNc1ccnc(-c2ccccc2C(F)(F)F)n1 10 µM, CCN1C(=O)/C(=C/C=C2/SCCN2C)SC1=S 1 µM, COC(=O)c1sccc1NC(=O)CSc1cc(Cl)ccc1Cl 2.51 µM, NC(=O)CSc1nc2sc(-c3ccccc3)cc2c(=O)n1N 5.01 µM, CNc1oc(-c2cccs2)nc1C#N 2.24 µM

activity, negative = inhibition, inactive:
CCN1C(=O)[C@H]2[C@@H]3[C@H](O)[C@H](O)CC(=O)[C@H]3CC[C@H]2C1=O -11.3% [at 11.4 µM] and -4.71% [at 11.4 µM], Nc1ncnc2c1ncn2C[C@@H](O)C(=O)O -12.5% [at 11.4 µM], COCOc1ccc(Br)cc1C(=O)[C@H]1O[C@H]1c1cccc(OC)c1 -9.07% [at 11.4 µM], O=C1C[C@@H](O)[C@@H](O)[C@H]2[C@@H]3C(=O)N(Cc4ccccc4)C(=O)[C@@H]3CC[C@H]12 7.93% [at 11.4 µM] and -5.24% [at 11.4 µM], O=C1C[C@@H](O)[C@@H](O)[C@@H]2[C@H]3C(=O)N(c4ccc(F)cc4F)C(=O)[C@@H]3CC[C@@H]12 -7.03% [at 11.4 µM], OC[C@@H](O)CNc1ncnc2ccccc12 -18.7% [at 11.4 µM], O=C1OCCC=C1[C@@H](O)CCc1ccccc1 -0.0227% [at 11.4 µM], NC([N-]/N=C/c1ccccn1)=[S]=[Fe].O=S(=O)(O)O 15.8% [at 2.29 µM], O=c1cc(CF)[nH]c(=S)[nH]1 -23.3% [at 11.4 µM], Nc1nc(SCC(=O)O)[nH]c(=O)c1N -10.3% [at 11.4 µM], CO[C@H]1[C@@H](OC(N)=O)[C@H](O)[C@@H](Oc2ccc3c(O)c(NC(=O)c4ccc(O)c(CC=C(C)C)c4)c(=O)oc3c2C)OC1(C)C -19.8% [at 25.6 µM], C#CCCCO/N=C1/[C@H]2O[C@@H]2[C@@H](O)[C@H]2[C@H]1CCn1c(=O)n(Cc3cc4c(cc3Cl)OCO4)c(=O)n12 1.39% [at 11.4 µM], C[C@@H](O)[C@H]1C(=O)N2C(C(=O)O)=C(S[C@@H]3CN[C@H](C(=O)N(C)C)C3)[C@H](C)[C@H]12 -7.27% [at 25.6 µM], CO[C@@H]1COC(=O)[C@H](C)NC(=O)[C@@H](C)COC(=O)CCC[C@H]1C -10.3% [at 11.4 µM], C/C(CCC(=O)OC[C@@H]1O[C@H](C#Cc2ccccc2)C=C[C@@H]1Oc1ccc(C)cc1)=N/O[C@@H](C)CN1CCCc2nc(C)c(C)cc21 -8.42% [at 11.4 µM], CCn1cc(C(=O)O)c(=O)c2cc(F)c(N3CCNCC3)nc21 -10.1% [at 25.6 µM]
